{"source": "PubChem BioAssay AID651", "about": "(University of Pittsburgh Molecular Library Screening Center, 2007)", "note": "The campaign covered roughly 1,000 compounds. About 390 (39%) were called active. Roughly 8% stayed inconclusive and do not appear here. No stated cut-off is given here; in the data, active means inhibition above about 48%; inconclusive means no clear call, values can overlap the other calls; inactive means below that. The list is a sample of the results.", "data": [{"target": "Gag-Pol polyprotein (Human immunodeficiency virus type 1 group M subtype B (isolate HXB2)) (UniProt P04585)", "experiment": "HIV-1 RT RNase H inhibitors, retest, confirmation, biochemical (AID 651)", "settings": "Recombinant RT RNase H, fluorescent RNA/DNA duplex cleavage; at 10 µM; active compounds read high", "values": [{"smiles": "CCOC(=O)c1sc(=S)n2c1[nH]c(=O)c1ccc(C(=O)OC)cc12", "inhibition": "73.8% (active)"}, {"smiles": "COc1cc(C(=O)Nc2oc(-c3ccccc3)c(-c3ccccc3)c2C#N)cc(OC)c1OC", "inhibition": "53.6% (active)"}, {"smiles": "COc1ccc(CCn2c(=N)c(C(=O)NCc3ccco3)cc3c(=O)n4cccc(C)c4nc32)cc1", "inhibition": "1.96% (inactive)"}, {"smiles": "Nc1ccc(-c2nnc(-c3ccc(-c4ccccc4)cc3)o2)cc1", "inhibition": "63.3% (active)"}, {"smiles": "CCc1nnc(NC(=O)CSc2nnc(COc3ccc(C#N)cc3)n2-c2ccccc2)s1", "inhibition": "19.2% (inactive)"}, {"smiles": "CCCc1nc2ccccc2c(=O)n1/N=C/c1ccc(O)c(O)c1", "inhibition": "74.1% (active)"}, {"smiles": "CCCC(=O)N1CCc2[nH]c3ccccc3c2C1", "inhibition": "-2.83% (inactive)"}, {"smiles": "Cc1nc(C)c(C(=O)Nc2cccc(C)c2C)o1", "inhibition": "14.1% (inactive)"}, {"smiles": "O=C(Nc1nc(-c2ccncc2)cs1)C1COc2ccccc2O1", "note": "(stereo not given)", "inhibition": "69.2% (active)"}, {"smiles": "CCC1=[N+]([O-])C(C)(/C(C)=N\\O)N(O)C1(C)C", "note": "(stereo not given)", "inhibition": "32% (inactive)"}, {"smiles": "Cc1ccc(-n2nc(-c3ccco3)cc2C(=O)NCc2cccnc2)cc1", "inhibition": "-3.12% (inactive)"}, {"smiles": "Cc1noc(C)c1CSc1nc2cc(S(=O)(=O)N3CCOCC3)ccc2o1", "inhibition": "61% (active)"}, {"smiles": "CC(C)CNC(=O)C1CCCN(S(=O)(=O)c2ccc(-n3cnnn3)cc2)C1", "note": "(stereo not given)", "inhibition": "40.6% (inactive)"}, {"smiles": "CCCCCn1c(SCCC(C)C)nc2c1c(=O)[nH]c(=O)n2C", "inhibition": "17.3% (inactive)"}, {"smiles": "Clc1ccccc1CSc1nnc(-c2ccco2)c(-c2ccco2)n1", "inhibition": "18.5% (inactive)"}, {"smiles": "COC(=O)C1=C(C)NC2=C(C(=O)c3ccccc32)C1c1ccc(-c2ccc(C(=O)O)cc2)o1", "note": "(stereo not given)", "inhibition": "5.29% (inactive)"}, {"smiles": "CCC(C)Sc1nc2c(c(=O)[nH]c(=O)n2C)n1CC(O)COc1cccc2ccccc12", "note": "(stereo not given)", "inhibition": "68.7% (active)"}, {"smiles": "CC(C)C1N=C2c3ccccc3N=C(SCC(=O)c3ccc(O)c(O)c3)N2C1=O", "note": "(stereo not given)", "inhibition": "64.7% (active)"}, {"smiles": "Cc1ccnc(-n2sc3ccccc3c2=O)n1", "inhibition": "60% (active)"}, {"smiles": "CCN(CC)c1ccc2oc(=O)c(C)nc2c1", "inhibition": "0.308% (inactive)"}, {"smiles": "COc1ccc(OC)c(Nc2nc(-c3ccc(O)c(O)c3)cs2)c1", "inhibition": "77.2% (active)"}, {"smiles": "Cc1ccc2c(c1)sc1ncc(NC(=O)c3ccccc3)c(=O)n12", "inhibition": "46.4% (inactive)"}, {"smiles": "COc1ccc(Cc2nnc(NC(=O)Cc3cccs3)s2)cc1", "inhibition": "22.2% (inactive)"}, {"smiles": "CC1CCc2c(sc(NC(=O)c3ccc(Cn4cc(Br)cn4)o3)c2C(N)=O)C1", "note": "(stereo not given)", "inhibition": "59.9% (active)"}, {"smiles": "CCN(CC)S(=O)(=O)c1ccc2nc(COC(=O)c3n[nH]c4ccccc34)[nH]c2c1", "inhibition": "29.7% (inactive)"}, {"smiles": "CCOC(=O)N1CCN(CC(=O)c2ccc3c(c2)CCN3)CC1", "inhibition": "15.5% (inactive)"}, {"smiles": "NC(=O)Cn1c(=O)oc2ccccc21", "inhibition": "35.5% (inactive)"}, {"smiles": "CCC(C)(C)NC(=O)C(c1cccn1C)N(Cc1ccc(C)cc1)C(=O)Cn1nnc2ccccc21", "note": "(stereo not given)", "inhibition": "-5.01% (inactive)"}, {"smiles": "Fc1ccc(-c2ccc(-c3nn4c(-c5ccco5)nnc4s3)o2)cc1", "inhibition": "48.4% (active)"}, {"smiles": "COc1ccc(N2C(=O)CN=C2Nc2cccc(C)c2C)cc1OC", "inhibition": "42.9% (inactive)"}, {"smiles": "COC(=O)N(c1ccc(OC)cc1)P1(=S)OCCC(C)O1", "note": "(stereo not given)", "inhibition": "57.7% (active)"}, {"smiles": "CCCCOC(=O)CNc1nnc(SCC(=O)OCC)[nH]c1=O", "inhibition": "43.7% (inactive)"}, {"smiles": "Cc1ccc2cccc(O)c2[n+]1[O-]", "inhibition": "43.9% (inactive)"}, {"smiles": "CCCc1nnc(NC(=O)CN2C(=O)c3ccccc3S2(=O)=O)s1", "inhibition": "60.4% (active)"}, {"smiles": "O=C(NCc1ccccn1)c1ccc2nc(-c3ccco3)c(-c3ccco3)nc2c1", "inhibition": "2.46% (inactive)"}, {"smiles": "CCOc1ccc2[nH]c(=O)c(CN(CCCO)C(C)=O)cc2c1", "inhibition": "15.8% (inactive)"}, {"smiles": "c1ccc(Cc2nn3c(Cn4cnc5ccccc54)nnc3s2)cc1", "inhibition": "59.7% (active)"}, {"smiles": "COc1cccc(-c2nnc(NC(=O)c3ccc(S(=O)(=O)N(CC(C)C)CC(C)C)cc3)o2)c1", "inhibition": "74.9% (active)"}, {"smiles": "CCc1c(C)[nH]c(=S)c(C#N)c1C", "inhibition": "-2.67% (inactive)"}, {"smiles": "CN(c1ccccc1)c1ccc(/C=c2\\s/c(=C(/C#N)C(=O)C(C)(C)C)n(Cc3ccco3)c2=O)cc1", "inhibition": "50.5% (active)"}, {"smiles": "COc1ccc(Nc2oc(-c3ccccc3Cl)nc2C#N)cc1", "inhibition": "3.03% (inactive)"}, {"smiles": "c1ccc(CSc2nnc(-c3ccco3)c(-c3ccco3)n2)cc1", "inhibition": "42.2% (inactive)"}, {"smiles": "Fc1ccc(-c2nnc3sc(-c4ccc5c(c4)OCO5)nn23)cc1", "inhibition": "94.9% (active)"}, {"smiles": "Cc1cc(C(F)(F)F)nn1-c1nc(-c2ccco2)cc(C(F)(F)F)n1", "inhibition": "38% (inactive)"}, {"smiles": "Cc1ccnc(N2CCCC(C(=O)Nc3cc(F)ccc3C)C2)n1", "note": "(stereo not given)", "inhibition": "9.38% (inactive)"}, {"smiles": "Cc1csc(NC(=O)NC2(C(F)(F)F)Oc3ccccc3O2)n1", "inhibition": "33.8% (inactive)"}, {"smiles": "O=C(Nc1cc(N2CCOCC2)ncn1)NC1(C(F)(F)F)Oc2ccc(Cl)cc2O1", "note": "(stereo not given)", "inhibition": "-8.24% (inactive)"}, {"smiles": "Cc1cccc(-n2c(N)c(C(=O)N3CCN(C)CC3)sc2=S)c1", "inhibition": "67% (active)"}, {"smiles": "COC(=O)Nc1nc2ccc(Sc3ccccc3)cc2[nH]1", "inhibition": "33.9% (inactive)"}, {"smiles": "Cc1ccc(-n2c(N)c(C(=O)N3CCOCC3)sc2=S)c(C)c1", "inhibition": "-4.07% (inactive)"}]}]}
